According to PubChem BioAssay AID1159580 (chemical genetic matrix, 2015):
Out of some 5,500 compounds screened, about 2,000 (36%) were called active. Inconclusive results (about 18%) are left out. Cut-off read from the data, not from the text of the source: active = normalized growth mostly below about 0.91 (no sharp cut-off); inconclusive = no clear call, values can overlap the other calls; inactive = mostly above about 0.92. The list shows a part of the results.

Assay: chemical genetic growth profiling, strain panel (AID 1159580);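 note: tested at 20 µM; growth read once vehicle control cultures reached saturation at 30 °C; 1 = growth at the plate median or of vehicle wells; lower values mean less growth of the strain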
Details: growth OD

Measured: normalized growth

Cc1onc(-c2c(Cl)cccc2Cl)c1NC(=O)O/N=C\c1ccc(N(C)C)cc1
inactive: S. cerevisiae deletion strains, locus YBR229C, strain ROT2, active compounds read low 0.975 | S. cerevisiae deletion strains, locus YCL061C, strain MRC1, active compounds read low 0.994 | S. cerevisiae deletion strains, locus YDL101C, strain DUN1, active compounds read low 0.978 | S. cerevisiae deletion strains, locus YHR087W, strain rtc3, active compounds read low 1.02 | S. cerevisiae deletion strains, locus YJR075W, strain HOC1, active compounds read low 1.04 | S. cerevisiae deletion strains, locus YLR039C, strain RIC1, active compounds read low 0.865 | S. cerevisiae deletion strains, locus YLR058C, strain SHM2 (second series), active compounds read low 0.992 | S. cerevisiae deletion strains, locus YLR262C, strain YPT6, active compounds read low 0.956 | S. cerevisiae deletion strains, locus YMR219W, strain ESC1, active compounds read low 1.02 | S. cerevisiae deletion strains, locus YNL322C, strain KRE1, active compounds read low 0.962 | S. cerevisiae deletion strains, locus YPR135W, strain CTF4, active compounds read low 0.698 | S. cerevisiae strains, strain wild type, active compounds read low 0.956
active: S. cerevisiae deletion strains, locus YAL013W, strain DEP1, active compounds read low 0.807 | S. cerevisiae deletion strains, locus YDR150W, strain NUM1, active compounds read low 0.693 | S. cerevisiae deletion strains, locus YEL061C, strain CIN8, active compounds read low 0.338 | S. cerevisiae deletion strains, locus YGR078C, strain PAC10, active compounds read low 0.861 | S. cerevisiae deletion strains, locus YHR030C, strain SLT2, active compounds read low 0.12 | S. cerevisiae deletion strains, locus YJR043C, strain POL32, active compounds read low 0.769 | S. cerevisiae deletion strains, locus YLR085C, strain ARP6, active compounds read low 0.0906 | S. cerevisiae deletion strains, locus YML094W, strain GIM5, active compounds read low 0.152 | S. cerevisiae deletion strains, locus YMR263W, strain SAP30, active compounds read low 0.78 | S. cerevisiae deletion strains, locus YNL153C, strain GIM3, active compounds read low 0.907 | S. cerevisiae deletion strains, locus YNL298W, strain CLA4 (second series), active compounds read low 0.266 | S. cerevisiae deletion strains, locus YNR030W, strain Alg12, active compounds read low 0.357 | S. cerevisiae deletion strains, locus YOL006C, strain TOP1, active compounds read low 0.25 | S. cerevisiae deletion strains, locus YPL055C, strain LGE1, active compounds read low 0.624 | S. cerevisiae deletion strains, locus YPL241C, strain CIN2, active compounds read low 0.44
